Results: PubChem BioAssay (NCI)
This is part of a sample that, as a whole, favours compounds with a hit. Of some 83,000 tested, about 20% had one in any assay.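 48-hour exposure, single concentration, 96-well plates; percent growth endpoint where 0 means no net growth. Active: below 10.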 Unmarked numbers belong to inactive results. Calls of active or inactive are those of the source.

System: HCT-116 colon
Assay: NCI-60 one-dose screen, 48 h (100 = growth as untreated, 0 = no growth, -100 = all killed)
Conditions: 10 µM unless noted

Compound	growth
O=C(CSc1nc2sc3c(c2c(=O)n1-c1ccc(Cl)cc1)CCCC3)NNC(=O)Nc1cccc(C(F)(F)F)c1	5.54% (active)
CCCCN1C(=O)/C(=c2\sc3n(c2=O)C2C(NN=3)N(CC)C(=O)N2CC)c2cc(Cl)ccc21 (configuration not stated)	56.7%
COc1cc(OC)c(C2C(Cl)C(=O)N2Nc2ncnc3ccccc23)cc1OC (configuration not stated)	96.5%
CC(=O)Oc1ccccc1C(=O)Nc1ccc(C(=O)/C=C/c2ccncc2)cc1	-72.5% (active)
COc1ccc(/C=C/C(=O)c2ccc(NC(=O)CSc3nnc(-c4ccc5nc(-c6ccc(Cl)cc6)[nH]c5c4)o3)cc2)cc1	93.4%
COc1cc(/C=C/C(=O)c2ccc(F)cc2)ccc1Oc1nc(NCCO)nc(N2CCOCC2)n1	11.3%
Cn1ccnc1C(=O)/C=C/c1ccc(NC(=O)Nc2ccc(Cl)cc2)cc1	25%
O=C(CSc1nc2sc3c(c2c(=O)n1-c1ccc(Cl)cc1)CCCC3)NNC(=O)Nc1ccc(Cl)c(C(F)(F)F)c1	13.6%
C#C[C@]1(O)CC[C@H]2[C@@H]3CC=C4c5sc(-c6ccc(F)cn6)nc5CC[C@]4(C)[C@H]3CC[C@@]21C	18.1%
CC(=NNc1ncnc2ccccc12)c1ccc(S(C)(=O)=O)cc1	100%
COc1ccc(-c2cc(C(=O)N=Nc3c(O)[nH]c4ccccc34)c3ccccc3n2)cc1OC	101%
Fc1ccc(-c2cc3nc(C(Cl)Cl)nc(-c4ccc(Cl)cc4)n3n2)cc1	11.7%
